Data on 104 compounds can be found in ChEMBL document CHEMBL4513216, “Probing the Open Global Health Chemical Diversity Library for Multistage-Active Starting Points for Next-Generation Antimalarials” (ACS Infect Dis, 2020).

In all, about 68,000 compounds went through this assay and about 2,700 (4%) showed an effect of 50% or more. Many of the other results were omitted from the sample, so strong results are more common in it than they were.

For this assay, the system named is Plasmodium berghei. Description: Screen against P. berghei liver stage (PbLuc), transformed with Luciferase, at 2uM. Type of assay: functional, HepG2. The conditions noted are these: tested at 2 uM.
`COc1cccc(CN2CCc3nc4ccsc4c(=O)n3CC2)c1`: the INHIBITION is 34.9%.

With `CNC(=O)COC1COC2(CCN(c3ccc(C)nn3)CC2)C1` (centres undefined), the INHIBITION is on record as -37.31%.

For the compound `Cc1cnn(C2CCCN(C(=O)c3ccc(N4CCCC4)nn3)C2)c1` (centres undefined), the INHIBITION was -104.9%. The same measure for `COC(=O)c1cccc2nc([C@H]3CCN(C4CCN(C)CC4)C3)oc12`: 21.06%.

Consider `O=C(CN1CCCC1CC(=O)c1ccccc1)NCc1ccccn1` (centres undefined), for which the INHIBITION was determined as -47.19%. Consider `COc1ccc(-c2ncc(-c3nccn3CCN(C)C)cn2)cc1`, for which the INHIBITION is reported as 10.63%. With `CCc1ncncc1C(=O)NCCNC(=O)c1ccc(C)c(F)c1`, the INHIBITION amounted to -18.39%. As to `O=C(CN(C1=NCCCCC1)c1ccc(Cl)cc1)c1ccccc1`, the INHIBITION is reported as -65.06%. The same measure for `CC1CCC(O)(CSc2nnnn2C)CC1` (centres undefined): 4.91%; for `COC1CCN(C(=O)c2ccccc2NCc2cccnc2)CC1`: 54.77%.

On to `COC(=O)CNC(=O)c1scnc1C`, for which the INHIBITION worked out at -7.24%. In the case of `CCC(C)NC(=O)c1cccc(CNCc2csc(C(C)C)n2)c1` (centres undefined), the INHIBITION is given as -21.15%.

As to `Nc1nc(C(=O)NCC2CCC3(CCNCC3)CO2)cs1` (centres undefined), the INHIBITION came out at -51.85%. As for `Fc1ccc2[nH]c(C3CCCN3Cc3c[nH]cn3)nc2c1` (centres undefined), the figure is 19.59%; as for `CC(C)Oc1cc(N2CCN(Cc3ccsc3)C(CCO)C2)nc(N)n1` (centres undefined), 51.76%; as for `CC(C)CCN1CC2(CCN(C3CCCOC3)CC2)OC1=O` (centres undefined), 57.47%. The same measure for `O=C(Cn1nc(-c2ccc(F)cc2)oc1=O)NCCc1ccccc1`: 20.57%. As for `c1csc(CN2CC(c3nc(-c4cnccn4)no3)C2)c1`, the figure is 26.54%.

With `CN(Cc1cccnc1)C[C@@H]1OC[C@H]2CN(Cc3ccco3)CC[C@H]21`, the INHIBITION was found to be 10.53%. The same measure for `N#CC1(NC(=O)COC(=O)Cc2cc(Cl)c3c(c2)OCCO3)CCCC1`: 17.14%. As to `Cc1ccc(-c2ncc(C(=O)N3CCN4CCCCC4C3)c(O)n2)cc1` (centres undefined), the INHIBITION is reported as 60.9%. Regarding `COc1ccc(CNC(=O)C(NC(=O)Cc2ccccc2)C(C)C)cn1` (centres undefined), the INHIBITION is -129.64%. Regarding `Cc1cnc(C)c(N2CCN(CC3CCCO3)CC2)n1` (centres undefined), the INHIBITION is recorded as -18.84%. As for `Cc1ccccc1N1CCN(C(=O)CCc2nncn2C)C(C)C1` (centres undefined), the INHIBITION is given as -38.81%. On to `CCc1[nH]c2c(CNC(=O)C3CCC(=O)NC3)cc(C)cc2c1C` (centres undefined), for which the INHIBITION was 11.37%. Regarding `Cc1ncsc1CCN(C)Cc1ccc(Br)o1`, the INHIBITION is reported as 34.18%.

Consider `CCN(Cc1c(F)cccc1Cl)c1cc(C2CCNCC2)nc(C)n1`, for which the INHIBITION was 23.76%.

Regarding `O=C(O)c1ccc(S(=O)(=O)Nc2c(F)cccc2-n2cccn2)cc1`, the INHIBITION came to -21.15%. As for `CC(C)C(c1cccnc1)N(C)C(=O)Cc1c(F)cccc1F` (centres undefined), the figure is 54.29%; as for `CC(C)(C)n1ncc2c1NC(=O)CC2c1cccc(F)c1` (centres undefined), -10.58%; as for `Cc1cc(N2CCCC(O)(CN(C)C)CC2)nc(-c2ccccc2)n1` (centres undefined), 1.06%. Turning to `COc1cc(C)c(CN2CCC3(CC2)[C@H](O)C[C@@H]3OCCN)cc1C`, the INHIBITION stood at 72.05%. For the compound `O=C(CSCC1CC1)N1C[C@H]2CC[C@@H](C1)N(Cc1ccccn1)C2=O`, the INHIBITION is listed as 36.66%. With `c1cc2nccc(CC3CCCN(Cc4c[nH]cn4)CC3)c2cn1` (centres undefined), the INHIBITION is -0.83%. Regarding `Cc1cnn(CCNCc2c(C)nn(C)c2Cl)c1`, the INHIBITION amounted to 56.15%. In the case of `COc1ccc(OC)c(C2CCN(C(=O)C3CCS(=O)(=O)CC3)C2)c1` (centres undefined), the INHIBITION was -18.57%. As for `Cc1c(C(C)NCC2CCCC2)cnn1-c1ccc(F)cc1F` (centres undefined), the figure is 10.05%; as for `Cc1nc2c(c(N(C)CC3Cc4ccccc4CN3C)n1)CCNCC2` (centres undefined), 57.75%; as for `CCc1[nH]ncc1C(=O)N1CCCC(n2nc(C)cc2C)C1` (centres undefined), 12.75%. Consider `COc1ccc2c(OCC(=O)NCC(F)(F)F)ccnc2c1`, for which the INHIBITION is given as -26.08%.

As for `CCN(C)C[C@@H]1CN(S(=O)(=O)c2cccc(C#N)c2)C[C@@H]1CO`, the INHIBITION is recorded as 14.82%. As for `Cc1nc(C)c(C(C)NCc2c(C(C)C)nn(C)c2N(C)C)s1` (centres undefined), the figure is -34.69%; as for `COc1ccc(OC2CCN(C(=O)c3ccc(C)[nH]c3=O)CC2)cc1`, 11.95%; as for `COc1ccc(CNC(=O)NC(C)(CO)C2CC2)c(C(F)(F)F)c1` (centres undefined), -16.93%. For the compound `Cc1ccc(NC(=O)NCCCc2n[nH]c(N)c2C#N)cc1`, the INHIBITION is 33.01%. As for `COCCN1CCC(C(=O)N(C)CCOc2ccc(C)cc2Cl)C1` (centres undefined), the INHIBITION was -23.16%. Take `Cc1ncc2c(n1)CN(Cc1nc(Cc3ccccc3)no1)CC2`: the INHIBITION is reported as -54.44%. The same measure for `CCOC1CCN(C(=O)c2c(Cl)c3ccccc3n2C)CC1`: 2.8%; for `CCOc1ccccc1C(=O)NC(CC(=O)O)c1cccs1` (centres undefined): -23.34%. As for `COc1cc(-c2nc3c([nH]2)CCCNC3=O)ccc1O`, the figure is -58.91%; as for `Cc1cnn(C2CN(CC(=O)N(C)Cc3cccs3)C2)c1`, 7.67%. In the case of `CCc1nnc2n1CCN(C(=O)CN(C)Cc1ccccc1)C2`, the INHIBITION is -34.45%. As for `COc1cccc(-n2c(C)cc(C(=O)NCCCC(N)=O)c2C)c1`, the figure is 30.29%; as for `O=C(Cc1ccsc1)N1CCC2(CCCN(CC3CCOCC3)C2)C1` (centres undefined), 32.04%. The same measure for `CN(C)S(=O)(=O)N1CC[C@]2(O)CCN(c3cc(C#N)ccn3)C[C@@H]2C1`: 57.68%. Turning to `CN1CCCC1CCNC(=O)c1ccccc1-n1cc(CN)cn1` (centres undefined), the INHIBITION is on record as -10.49%. Turning to `CCN(Cc1cccc(C(=O)Nc2c(C)cnn2C)c1)[C@H]1COC[C@@H]1O`, the INHIBITION is 20.36%.

Consider `CCc1noc(CS(=O)(=O)Cc2ccccc2Cl)n1`, for which the INHIBITION was found to be 61.32%.

As for `CC(=O)N[C@@H]1CN(C(=O)CC2CCOCC2)C[C@H]1O`, the INHIBITION is -4.48%.

Regarding `CS(=O)(=O)NCCCNC(=O)c1cccc(-n2cccc2)c1`, the INHIBITION is 30.31%. On to `O=C1[C@@H]2CCN(Cc3ccncc3)C[C@@H]2OCCN1c1ccccc1`, for which the INHIBITION is 2.71%. In the case of `CN(C)CCN(Cc1ccsc1)C(=O)C1=NNC(=O)CC1`, the INHIBITION was 31.51%.

As for `COC(=O)[C@@H]1Cc2ncn(C)c2CN1S(=O)(=O)c1ccc(OC)cc1`, the INHIBITION was 47.42%. As for `Cn1nc2c(cc1=O)CN(Cc1coc(-c3ccccc3)n1)CC2`, the figure is 17.31%. On to `COc1cc(C#N)ccc1OCC(=O)NS(=O)(=O)c1ccccc1`, for which the INHIBITION is recorded as -0.89%. The same measure for `Cc1cnc(N)c(C(=O)C2CCN(C(=O)c3cnc(C)cn3)CC2)c1`: 25.72%. Consider `CC(=O)N1CCN(CCNc2ncc(Br)cc2C)CC1`, for which the INHIBITION worked out at 12.43%.

For `Cc1ccc(CN(CCCn2ccnc2)Cc2cc(F)ccc2F)s1`, the INHIBITION came to 20.71%. For `CSCC(CCO)NC(=O)Nc1cccc(Br)c1C` (centres undefined), the INHIBITION is reported as -29.43%.

Turning to `O=C(Cc1ccc2c(c1)OCO2)N1CCCN(c2ccccc2)CC1`, the INHIBITION is on record as -50.86%.

Consider `CC(=O)N1CCCC1C(=O)NCCOc1cccc(F)c1` (centres undefined), for which the INHIBITION turned out to be 16.25%. For the compound `CS(=O)(=O)N1CCN2C(=O)N(C3CCOCC3)C[C@H]2C1`, the INHIBITION is 35.89%. On to `Cn1ccnc1C1c2nc[nH]c2CCN1Cc1cccnc1` (centres undefined), for which the INHIBITION is reported as -7.68%. The same measure for `Cn1cc(C2COC3(CCN(C(=O)c4ccsc4)CC3)C2)cn1` (centres undefined): -0.38%. As for `COc1cc(OC)cc(C(=O)NCCCNc2ncccn2)c1`, the figure is 57.75%; as for `COc1ccnc(N2CCN(CC(O)CN3CCOCC3)CC2)n1` (centres undefined), 58.05%; as for `COCC(=O)N1CCC2(CC1)COC(COCc1ccccn1)C2` (centres undefined), 37.41%. Consider `CCOCC1CN(C(=O)c2ccco2)Cc2cnn(CC)c21` (centres undefined), for which the INHIBITION is recorded as 16.87%.

In the case of `CCN1CCO[C@]2(CCC[C@H]2COCc2csc(C)n2)C1`, the INHIBITION was 32.95%.

As for `CC(C)c1ocnc1C(=O)N1CCCC(c2ccn[nH]2)C1` (centres undefined), the INHIBITION came to 70.81%. For the compound `CCc1sc(-c2nnc(CNCCn3cccn3)o2)cc1C`, the INHIBITION stood at -19.27%. As for `Cc1cc(CNCc2c(C)nn(C)c2N2CCOCC2)no1`, the figure is 65.77%; as for `Cc1noc(C)c1CC(=O)N1CCC(Nc2cccnn2)CC1`, -57.89%; as for `CC(C)c1nn(C)c(N(C)C)c1CNCc1cccc(CN(C)C)c1`, -36.7%.

Regarding `COc1ccccc1-c1cc(NC(=O)CCS(=O)(=O)C2CCCC2)[nH]n1`, the INHIBITION was found to be -43.66%. Take `CNS(=O)(=O)c1ccc(CNC(=O)C2CN(C)CCO2)cc1` (centres undefined): the INHIBITION is reported as 33.49%. As for `O=C1CCSCC(C(=O)N2CCCCC2)N1` (centres undefined), the INHIBITION is 39.58%. On to `COCC(=O)N1CC[C@]2(O)CCN(C(=O)CCc3ccsc3)C[C@@H]2C1`, for which the INHIBITION is -11.68%.

`CN1CCc2c(C#N)c(NCCCO)n3cnnc3c2C1`: the INHIBITION worked out at -9.74%. The same measure for `Cc1nc(C2CCCN(C(=O)c3ccc(OCC4CC4)nc3)C2)no1` (centres undefined): 28.65%; for `Cc1nc(CN2C[C@@H]3CN(C(=O)C4(C#N)CC4)C[C@@H]3C2=O)cs1`: 25.5%; for `Cc1nc(C2CCCN(C(=O)c3c[nH]c(C(C)C)n3)C2)no1` (centres undefined): 13.3%.

As for `Cc1nccn1C1CCCN(C(=O)c2ccc3c(c2)COC3)C1` (centres undefined), the INHIBITION is 23.92%. As for `Cc1ncnc2c1CCN(C(=O)c1ccoc1)CC2`, the figure is 33.47%.

For the compound `CN1C(=O)CCC12CCC(NCc1ccsc1)CC2` (centres undefined), the INHIBITION worked out at 51.81%. The same measure for `Cc1nc(CCCNC(=O)C2CC(=O)N(C3CC3)C2)sc1C` (centres undefined): -52.42%; for `O=S1(=O)COCCN1Cc1ccc(Cl)c(Cl)c1`: -31.95%; for `CCc1nc(C)c(CN2CCOC(Cc3ccccc3Cl)C2)[nH]1` (centres undefined): -26.78%. Take `Cc1nc(C)c2c(n1)CCN(C(=O)C1(C#N)CC1)CC2`: the INHIBITION was determined as 89.37%.

Turning to `CN(C)CCOCc1cncc2c1CCN(C(=O)C1CCOCC1)C2`, the INHIBITION was 26.48%. As for `O=C(NC[C@H]1OC[C@@H](NC(=O)c2ccccc2)[C@@H]1O)c1ccncc1`, the figure is 25.94%; as for `CCc1nccn1-c1cncc(C2CCN(C(=O)COC)CC2)n1`, 41.98%.

`O=C(NCC1CCCOC1)c1ccc(-c2ccccc2)[nH]c1=O` (centres undefined): the INHIBITION is recorded as 4.96%. The same measure for `CCN1CCN(C)C2(CCN(Cc3ccsc3)CC2)C1=O`: 38.64%.
